# Key:
# [1] = molecular target: T1, TGF-beta receptor type-1 (Homo sapiens) (UniProt P36897); conditions: at 10 µM
# T1 sequence (whole entry): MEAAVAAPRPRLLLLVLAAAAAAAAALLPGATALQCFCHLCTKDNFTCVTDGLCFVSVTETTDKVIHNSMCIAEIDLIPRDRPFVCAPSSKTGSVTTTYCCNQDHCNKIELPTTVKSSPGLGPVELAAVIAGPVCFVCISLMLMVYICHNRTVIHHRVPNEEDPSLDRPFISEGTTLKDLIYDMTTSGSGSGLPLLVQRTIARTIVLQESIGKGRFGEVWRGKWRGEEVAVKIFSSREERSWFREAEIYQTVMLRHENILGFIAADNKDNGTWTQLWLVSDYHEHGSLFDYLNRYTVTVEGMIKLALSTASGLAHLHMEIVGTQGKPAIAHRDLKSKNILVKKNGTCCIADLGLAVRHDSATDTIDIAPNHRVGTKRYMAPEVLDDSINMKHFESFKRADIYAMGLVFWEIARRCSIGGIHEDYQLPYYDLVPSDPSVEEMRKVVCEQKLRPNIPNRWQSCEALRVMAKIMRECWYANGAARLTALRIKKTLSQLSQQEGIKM
# [2] = molecular target: T2, Inhibitor of nuclear factor kappa-B kinase subunit alpha (Homo sapiens) (UniProt O15111); conditions: at 1 µM
# T2 sequence (whole entry): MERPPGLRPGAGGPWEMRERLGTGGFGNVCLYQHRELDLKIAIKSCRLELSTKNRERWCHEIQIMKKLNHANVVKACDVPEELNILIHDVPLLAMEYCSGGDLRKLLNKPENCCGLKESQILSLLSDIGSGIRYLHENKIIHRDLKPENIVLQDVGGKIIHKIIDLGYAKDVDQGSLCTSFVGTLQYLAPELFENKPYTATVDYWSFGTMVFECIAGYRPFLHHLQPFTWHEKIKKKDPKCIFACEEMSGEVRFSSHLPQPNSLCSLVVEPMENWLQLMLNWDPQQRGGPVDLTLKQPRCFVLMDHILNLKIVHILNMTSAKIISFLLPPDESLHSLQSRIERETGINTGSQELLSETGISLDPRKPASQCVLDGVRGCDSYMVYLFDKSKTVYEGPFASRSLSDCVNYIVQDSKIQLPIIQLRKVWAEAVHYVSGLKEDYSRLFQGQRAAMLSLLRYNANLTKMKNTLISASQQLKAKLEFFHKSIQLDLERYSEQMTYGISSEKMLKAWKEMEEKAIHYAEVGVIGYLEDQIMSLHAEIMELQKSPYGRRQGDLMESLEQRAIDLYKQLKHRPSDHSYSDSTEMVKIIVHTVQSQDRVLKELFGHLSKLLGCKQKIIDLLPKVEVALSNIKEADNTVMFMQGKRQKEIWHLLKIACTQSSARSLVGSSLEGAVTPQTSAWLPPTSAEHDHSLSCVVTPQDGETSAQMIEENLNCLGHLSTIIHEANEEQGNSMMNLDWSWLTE
# [3] = molecular target: T3, Serine/threonine-protein kinase TBK1 (Homo sapiens) (UniProt Q9UHD2); conditions: at 10 µM
# T3 sequence (whole entry): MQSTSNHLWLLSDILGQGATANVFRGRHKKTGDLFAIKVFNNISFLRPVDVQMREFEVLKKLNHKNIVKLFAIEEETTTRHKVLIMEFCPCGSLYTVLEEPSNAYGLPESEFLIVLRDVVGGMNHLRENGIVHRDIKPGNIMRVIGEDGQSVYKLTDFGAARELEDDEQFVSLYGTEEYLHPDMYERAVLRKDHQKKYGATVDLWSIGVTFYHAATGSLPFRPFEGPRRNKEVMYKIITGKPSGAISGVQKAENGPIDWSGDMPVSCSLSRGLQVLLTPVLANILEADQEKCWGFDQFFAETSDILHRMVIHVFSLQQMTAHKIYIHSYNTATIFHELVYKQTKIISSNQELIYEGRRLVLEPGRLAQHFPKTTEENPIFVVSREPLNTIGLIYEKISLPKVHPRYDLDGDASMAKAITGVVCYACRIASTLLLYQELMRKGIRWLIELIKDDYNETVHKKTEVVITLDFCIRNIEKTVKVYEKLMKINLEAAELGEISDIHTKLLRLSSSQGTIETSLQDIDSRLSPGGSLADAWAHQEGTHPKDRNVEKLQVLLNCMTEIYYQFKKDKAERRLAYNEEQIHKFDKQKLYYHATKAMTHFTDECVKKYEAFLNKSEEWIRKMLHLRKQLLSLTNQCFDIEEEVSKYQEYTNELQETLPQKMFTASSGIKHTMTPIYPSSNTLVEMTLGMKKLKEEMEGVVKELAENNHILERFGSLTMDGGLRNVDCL
# [4] = molecular target: T4, Inhibitor of nuclear factor kappa-B kinase subunit beta (Homo sapiens) (UniProt O14920); conditions: at 1 µM
# T4 sequence (whole entry): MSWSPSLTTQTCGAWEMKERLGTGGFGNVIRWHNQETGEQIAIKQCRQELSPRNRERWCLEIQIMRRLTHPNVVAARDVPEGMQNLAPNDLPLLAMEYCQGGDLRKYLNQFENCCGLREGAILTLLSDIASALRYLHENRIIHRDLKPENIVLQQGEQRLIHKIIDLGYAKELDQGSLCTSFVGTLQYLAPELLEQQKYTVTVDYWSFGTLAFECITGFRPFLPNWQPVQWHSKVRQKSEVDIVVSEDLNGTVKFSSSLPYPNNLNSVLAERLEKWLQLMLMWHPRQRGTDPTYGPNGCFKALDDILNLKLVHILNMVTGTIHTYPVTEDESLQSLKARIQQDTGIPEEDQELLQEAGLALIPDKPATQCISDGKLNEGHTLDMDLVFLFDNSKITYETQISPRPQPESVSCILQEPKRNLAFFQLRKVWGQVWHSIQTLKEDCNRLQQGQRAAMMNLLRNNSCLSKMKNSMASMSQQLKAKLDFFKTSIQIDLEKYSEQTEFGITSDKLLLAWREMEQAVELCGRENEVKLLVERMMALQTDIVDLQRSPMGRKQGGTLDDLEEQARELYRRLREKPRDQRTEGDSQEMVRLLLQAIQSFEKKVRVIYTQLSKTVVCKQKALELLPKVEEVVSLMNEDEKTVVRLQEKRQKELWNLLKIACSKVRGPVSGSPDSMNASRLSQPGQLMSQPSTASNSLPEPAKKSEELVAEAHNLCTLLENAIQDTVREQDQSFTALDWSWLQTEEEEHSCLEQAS
# [5] = molecular target: Insulin receptor-related protein (Homo sapiens) (UniProt P14616); conditions: at 1 µM
# Sequence of Insulin receptor-related protein (Homo sapiens) (P14616 27-742 limits assumed): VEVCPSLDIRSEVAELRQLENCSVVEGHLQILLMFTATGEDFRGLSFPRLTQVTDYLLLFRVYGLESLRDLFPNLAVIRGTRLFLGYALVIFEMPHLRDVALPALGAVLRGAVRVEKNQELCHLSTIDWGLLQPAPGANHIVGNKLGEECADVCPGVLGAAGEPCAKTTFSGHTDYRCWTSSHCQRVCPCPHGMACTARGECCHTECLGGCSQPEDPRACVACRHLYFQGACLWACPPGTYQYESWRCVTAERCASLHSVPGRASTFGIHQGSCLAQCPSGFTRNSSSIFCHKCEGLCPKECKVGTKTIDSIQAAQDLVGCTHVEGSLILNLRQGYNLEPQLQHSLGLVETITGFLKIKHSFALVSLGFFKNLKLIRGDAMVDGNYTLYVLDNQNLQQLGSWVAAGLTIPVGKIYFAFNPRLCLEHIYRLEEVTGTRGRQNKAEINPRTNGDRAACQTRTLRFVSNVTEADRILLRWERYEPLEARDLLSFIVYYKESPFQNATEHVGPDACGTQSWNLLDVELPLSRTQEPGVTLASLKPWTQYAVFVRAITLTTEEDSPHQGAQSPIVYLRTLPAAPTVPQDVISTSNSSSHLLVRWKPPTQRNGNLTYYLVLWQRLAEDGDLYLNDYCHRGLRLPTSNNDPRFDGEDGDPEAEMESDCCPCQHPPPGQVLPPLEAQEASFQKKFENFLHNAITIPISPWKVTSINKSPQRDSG
# Sequence of Insulin receptor-related protein (Homo sapiens) (P14616 747-1297 limits assumed): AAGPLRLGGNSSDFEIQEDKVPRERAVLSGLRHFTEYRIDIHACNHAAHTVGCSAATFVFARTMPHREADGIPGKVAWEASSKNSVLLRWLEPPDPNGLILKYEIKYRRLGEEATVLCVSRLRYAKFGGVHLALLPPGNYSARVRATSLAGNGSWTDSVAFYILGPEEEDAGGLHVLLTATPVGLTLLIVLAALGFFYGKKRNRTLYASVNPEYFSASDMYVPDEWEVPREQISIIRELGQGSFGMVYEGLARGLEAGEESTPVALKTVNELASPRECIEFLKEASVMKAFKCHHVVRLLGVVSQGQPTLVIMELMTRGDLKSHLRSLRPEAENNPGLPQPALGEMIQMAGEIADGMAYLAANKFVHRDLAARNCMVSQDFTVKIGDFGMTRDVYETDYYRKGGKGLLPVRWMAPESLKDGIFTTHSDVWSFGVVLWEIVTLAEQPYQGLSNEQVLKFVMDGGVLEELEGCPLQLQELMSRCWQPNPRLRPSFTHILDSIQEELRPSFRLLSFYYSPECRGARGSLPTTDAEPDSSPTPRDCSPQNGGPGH
# [6] = molecular target: Insulin receptor (Homo sapiens) (UniProt P06213); conditions: at 1 µM
# Sequence of Insulin receptor (Homo sapiens) (P06213 28-758 limits assumed): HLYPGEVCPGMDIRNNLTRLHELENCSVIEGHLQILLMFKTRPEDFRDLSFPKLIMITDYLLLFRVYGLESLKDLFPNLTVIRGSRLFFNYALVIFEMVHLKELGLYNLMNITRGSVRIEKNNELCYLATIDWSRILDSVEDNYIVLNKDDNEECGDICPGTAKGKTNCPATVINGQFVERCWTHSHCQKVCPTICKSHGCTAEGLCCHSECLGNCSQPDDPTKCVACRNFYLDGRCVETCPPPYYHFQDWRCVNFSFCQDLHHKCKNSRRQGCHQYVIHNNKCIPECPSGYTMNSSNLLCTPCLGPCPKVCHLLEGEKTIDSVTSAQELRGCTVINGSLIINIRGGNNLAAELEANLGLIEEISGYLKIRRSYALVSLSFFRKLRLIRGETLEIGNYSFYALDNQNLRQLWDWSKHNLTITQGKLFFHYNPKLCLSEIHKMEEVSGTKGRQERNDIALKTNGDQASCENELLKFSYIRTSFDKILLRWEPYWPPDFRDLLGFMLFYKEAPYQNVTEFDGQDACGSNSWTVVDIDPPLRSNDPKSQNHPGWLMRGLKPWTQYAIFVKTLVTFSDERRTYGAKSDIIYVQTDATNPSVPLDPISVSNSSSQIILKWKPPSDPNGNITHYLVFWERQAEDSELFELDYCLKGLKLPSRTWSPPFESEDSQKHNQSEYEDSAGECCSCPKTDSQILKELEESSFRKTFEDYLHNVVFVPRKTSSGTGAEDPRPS
# Sequence of Insulin receptor (Homo sapiens) (P06213 763-1382 limits assumed): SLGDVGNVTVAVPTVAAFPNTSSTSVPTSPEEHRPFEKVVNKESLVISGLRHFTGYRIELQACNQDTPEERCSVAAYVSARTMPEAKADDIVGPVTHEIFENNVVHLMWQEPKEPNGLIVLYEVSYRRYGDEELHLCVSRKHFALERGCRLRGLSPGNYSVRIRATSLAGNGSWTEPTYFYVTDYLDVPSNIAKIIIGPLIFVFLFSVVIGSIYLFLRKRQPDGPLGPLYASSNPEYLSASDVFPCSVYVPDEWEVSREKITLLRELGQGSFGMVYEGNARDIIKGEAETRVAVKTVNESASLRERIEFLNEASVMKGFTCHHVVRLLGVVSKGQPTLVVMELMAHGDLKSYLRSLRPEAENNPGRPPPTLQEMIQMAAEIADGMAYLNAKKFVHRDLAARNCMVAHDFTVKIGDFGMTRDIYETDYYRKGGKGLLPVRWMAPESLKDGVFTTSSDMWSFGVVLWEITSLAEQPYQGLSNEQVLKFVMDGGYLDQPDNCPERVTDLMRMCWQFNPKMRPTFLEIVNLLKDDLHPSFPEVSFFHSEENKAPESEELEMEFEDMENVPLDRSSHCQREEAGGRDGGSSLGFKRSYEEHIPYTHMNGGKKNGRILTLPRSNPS
# [7] = molecular target: Insulin receptor (Homo sapiens) (UniProt P06213); conditions: at 1 µM; remark: listed apart in the source
# [8] = molecular target: Insulin receptor (Homo sapiens) (UniProt P06213); conditions: at 10 µM
# [9] = molecular target: Interleukin-1 receptor-associated kinase 1 (Homo sapiens) (UniProt P51617); conditions: at 1 µM
# Sequence of Interleukin-1 receptor-associated kinase 1 (Homo sapiens) (P51617 whole entry, looked up): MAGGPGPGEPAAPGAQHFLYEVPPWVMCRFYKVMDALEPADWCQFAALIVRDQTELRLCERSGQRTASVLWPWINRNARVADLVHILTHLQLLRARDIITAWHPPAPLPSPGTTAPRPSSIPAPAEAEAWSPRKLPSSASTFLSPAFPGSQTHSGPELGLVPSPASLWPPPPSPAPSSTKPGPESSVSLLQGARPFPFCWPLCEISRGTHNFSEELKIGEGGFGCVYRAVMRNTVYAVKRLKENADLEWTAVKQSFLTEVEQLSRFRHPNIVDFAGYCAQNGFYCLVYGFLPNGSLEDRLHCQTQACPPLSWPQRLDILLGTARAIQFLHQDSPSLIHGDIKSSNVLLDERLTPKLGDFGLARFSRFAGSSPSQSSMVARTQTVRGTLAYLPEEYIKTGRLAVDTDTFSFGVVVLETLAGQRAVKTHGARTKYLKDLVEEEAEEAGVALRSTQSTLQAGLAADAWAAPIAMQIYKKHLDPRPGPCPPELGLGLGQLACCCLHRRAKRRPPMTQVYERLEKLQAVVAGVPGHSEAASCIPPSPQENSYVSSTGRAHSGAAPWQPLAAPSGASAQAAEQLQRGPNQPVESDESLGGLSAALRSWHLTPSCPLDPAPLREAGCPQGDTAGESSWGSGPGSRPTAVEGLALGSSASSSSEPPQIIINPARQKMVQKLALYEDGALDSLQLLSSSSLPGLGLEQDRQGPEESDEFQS
# [10] = molecular target: Interleukin-1 receptor-associated kinase 1 (Homo sapiens) (UniProt P51617); conditions: at 10 µM
# [11] = molecular target: T5, Interleukin-1 receptor-associated kinase 4 (Homo sapiens) (UniProt Q9NWZ3); conditions: at 1 µM
# T5 sequence (whole entry): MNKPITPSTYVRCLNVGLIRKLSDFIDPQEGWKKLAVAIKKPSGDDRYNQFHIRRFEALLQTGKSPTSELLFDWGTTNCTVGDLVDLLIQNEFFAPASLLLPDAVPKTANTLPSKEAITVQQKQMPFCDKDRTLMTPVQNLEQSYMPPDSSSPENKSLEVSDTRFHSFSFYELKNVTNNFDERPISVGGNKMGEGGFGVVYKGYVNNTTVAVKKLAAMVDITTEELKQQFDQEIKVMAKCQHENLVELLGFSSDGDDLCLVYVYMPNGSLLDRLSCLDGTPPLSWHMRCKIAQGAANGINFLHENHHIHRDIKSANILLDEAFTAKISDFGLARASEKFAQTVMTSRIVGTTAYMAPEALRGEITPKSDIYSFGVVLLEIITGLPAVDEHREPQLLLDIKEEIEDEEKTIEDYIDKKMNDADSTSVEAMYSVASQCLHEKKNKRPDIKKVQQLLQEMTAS
# [12] = molecular target: T5, Interleukin-1 receptor-associated kinase 4 (Homo sapiens); conditions: at 10 µM
# [13] = molecular target: Insulin receptor-related protein (Homo sapiens) (UniProt P14616); conditions: at 10 µM
# [14] = molecular target: T6, Tyrosine-protein kinase ITK/TSK (Homo sapiens) (UniProt Q08881); conditions: at 1 µM
# T6 sequence (whole entry): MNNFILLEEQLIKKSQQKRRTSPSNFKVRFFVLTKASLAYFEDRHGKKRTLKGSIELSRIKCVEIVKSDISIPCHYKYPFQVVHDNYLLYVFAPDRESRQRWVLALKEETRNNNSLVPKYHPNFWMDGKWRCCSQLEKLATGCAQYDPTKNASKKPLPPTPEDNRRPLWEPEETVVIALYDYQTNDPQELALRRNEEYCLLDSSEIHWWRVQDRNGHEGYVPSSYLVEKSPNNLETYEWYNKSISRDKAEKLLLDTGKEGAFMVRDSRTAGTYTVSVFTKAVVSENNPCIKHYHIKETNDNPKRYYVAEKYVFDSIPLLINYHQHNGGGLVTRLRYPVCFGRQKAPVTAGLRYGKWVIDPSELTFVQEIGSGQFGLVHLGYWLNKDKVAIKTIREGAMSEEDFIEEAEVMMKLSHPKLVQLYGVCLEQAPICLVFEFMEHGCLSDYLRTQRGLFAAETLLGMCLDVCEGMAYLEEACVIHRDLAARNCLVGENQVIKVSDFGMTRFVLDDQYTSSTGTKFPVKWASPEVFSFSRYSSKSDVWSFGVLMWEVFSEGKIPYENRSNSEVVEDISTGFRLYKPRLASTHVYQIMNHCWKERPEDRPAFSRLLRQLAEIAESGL
# [15] = molecular target: T2, Inhibitor of nuclear factor kappa-B kinase subunit alpha (Homo sapiens); conditions: at 10 µM
# [16] = molecular target: T4, Inhibitor of nuclear factor kappa-B kinase subunit beta (Homo sapiens); conditions: at 10 µM
# [17] = molecular target: T1, TGF-beta receptor type-1 (Homo sapiens); conditions: at 1 µM
# [18] = molecular target: Insulin receptor (Homo sapiens) (UniProt P06213); conditions: at 10 µM; remark: listed apart in the source
# [19] = molecular target: Insulin-like growth factor 1 receptor (Homo sapiens) (UniProt P08069); conditions: at 1 µM
# Sequence of Insulin-like growth factor 1 receptor (Homo sapiens) (P08069 31-736 limits assumed): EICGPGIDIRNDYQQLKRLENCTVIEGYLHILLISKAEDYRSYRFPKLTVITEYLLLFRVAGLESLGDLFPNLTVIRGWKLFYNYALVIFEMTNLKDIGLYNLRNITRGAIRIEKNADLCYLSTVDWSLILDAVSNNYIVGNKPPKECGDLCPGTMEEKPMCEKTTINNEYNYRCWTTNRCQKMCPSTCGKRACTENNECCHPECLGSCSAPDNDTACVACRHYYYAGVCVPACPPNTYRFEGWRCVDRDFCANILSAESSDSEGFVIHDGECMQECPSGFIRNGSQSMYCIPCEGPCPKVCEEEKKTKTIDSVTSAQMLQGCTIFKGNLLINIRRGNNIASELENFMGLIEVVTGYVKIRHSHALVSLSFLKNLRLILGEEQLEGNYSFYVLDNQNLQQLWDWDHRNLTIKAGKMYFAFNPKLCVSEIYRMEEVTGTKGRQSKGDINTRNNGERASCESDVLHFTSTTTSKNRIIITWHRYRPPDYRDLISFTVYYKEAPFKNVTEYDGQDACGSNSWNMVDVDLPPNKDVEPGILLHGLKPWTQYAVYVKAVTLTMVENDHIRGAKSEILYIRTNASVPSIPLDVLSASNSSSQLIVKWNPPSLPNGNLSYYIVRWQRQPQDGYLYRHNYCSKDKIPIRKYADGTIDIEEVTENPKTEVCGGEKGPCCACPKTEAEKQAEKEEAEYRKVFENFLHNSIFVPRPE
# Sequence of Insulin-like growth factor 1 receptor (Homo sapiens) (P08069 741-1367 limits assumed): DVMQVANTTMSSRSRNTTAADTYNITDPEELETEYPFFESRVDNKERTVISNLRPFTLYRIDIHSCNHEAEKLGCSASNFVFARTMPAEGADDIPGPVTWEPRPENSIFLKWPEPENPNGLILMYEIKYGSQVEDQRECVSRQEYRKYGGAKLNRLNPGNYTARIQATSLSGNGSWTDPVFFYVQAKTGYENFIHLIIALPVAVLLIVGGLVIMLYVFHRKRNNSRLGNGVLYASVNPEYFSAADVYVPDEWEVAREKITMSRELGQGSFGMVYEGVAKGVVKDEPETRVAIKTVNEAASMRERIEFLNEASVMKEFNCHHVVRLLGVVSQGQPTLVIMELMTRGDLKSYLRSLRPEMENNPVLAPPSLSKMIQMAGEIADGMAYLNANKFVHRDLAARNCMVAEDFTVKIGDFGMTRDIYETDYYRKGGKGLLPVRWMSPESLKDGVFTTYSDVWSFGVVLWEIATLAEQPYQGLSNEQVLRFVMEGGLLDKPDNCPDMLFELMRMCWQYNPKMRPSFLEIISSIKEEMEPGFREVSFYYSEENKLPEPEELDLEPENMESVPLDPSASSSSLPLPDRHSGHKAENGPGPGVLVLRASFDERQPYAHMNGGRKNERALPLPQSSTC
# [20] = molecular target: Insulin-like growth factor 1 receptor (Homo sapiens) (UniProt P08069); conditions: at 10 µM
smiles,measurement,setting,value
O=c1c(-c2ccc(F)cc2)c(-c2ccncc2)[nH]n1-c1ccc(Cl)cc1,residual activity,[1],30%
same,residual activity,[2],131%
Nc1nccc(-c2c(-c3ccc(F)cc3)ncn2C2CCNCC2)n1,residual activity,[3],69%
same,residual activity,[2],120%
same,residual activity,[4],116%
same,residual activity,[5],140%
O=C1Cc2c([nH]c3ccc(Br)cc23)-c2ccccc2N1,residual activity,[3],31%
same,residual activity,[6],95%
same,residual activity,[7],93%
same,residual activity,[8],81%
same,residual activity,[9],94%
same,residual activity,[10],68%
same,residual activity,[11],81%
same,residual activity,[12],36%
same,residual activity,[13],82%
same,residual activity,[14],83%
CC(C)(C)c1nc2c3ccc(F)cc3c3c(=O)[nH]ccc3c2[nH]1,residual activity,[3],3%
same,residual activity,[2],52%
same,residual activity,[15],32%
same,residual activity,[16],27%
same,residual activity,[9],55%
same,residual activity,[10],62%
same,residual activity,[11],61%
same,residual activity,[12],53%
same,residual activity,[5],101%
same,residual activity,[13],52%
N#C/C(=C\c1ccc(O)c(O)c1)C(=O)NCc1ccccc1,residual activity,[3],65%
same,residual activity,[17],81%
same,residual activity,[2],104%
same,residual activity,[15],89%
same,residual activity,[18],89%
same,residual activity,[7],100%
same,residual activity,[8],85%
same,residual activity,[10],81%
same,residual activity,[12],100%
same,residual activity,[5],88%
same,residual activity,[13],85%
same,residual activity,[14],104%
Cc1cc(C)c(/C=C2\C(=O)Nc3ccccc32)[nH]1,residual activity,[3],52%
same,residual activity,[15],73%
same,residual activity,[9],76%
same,residual activity,[10],75%
same,residual activity,[11],39%
same,residual activity,[12],13%
same,residual activity,[5],65%
same,residual activity,[13],3%
Oc1cccc(-c2nc(N3CCOCC3)c3oc4ncccc4c3n2)c1,residual activity,[3],67%
same,residual activity,[17],82%
same,residual activity,[1],91%
same,residual activity,[5],128%
same,residual activity,[13],84%
O=c1cc(N2CCOCC2)oc2c(-c3ccccc3)cccc12,residual activity,[3],55%
same,residual activity,[13],75%
O=C1NC(=O)c2c1c1c3ccccc3[nH]c1n1cncc21,residual activity,[3],35%
same,residual activity,[17],91%
same,residual activity,[19],45%
same,residual activity,[20],30%
same,residual activity,[2],63%
same,residual activity,[15],55%
same,residual activity,[4],94%
same,residual activity,[16],80%
same,residual activity,[6],10%
same,residual activity,[18],15%
same,residual activity,[7],31%
same,residual activity,[8],19%
same,residual activity,[9],76%
same,residual activity,[10],66%
same,residual activity,[11],61%
same,residual activity,[12],56%
same,residual activity,[5],5%
same,residual activity,[13],3%
same,residual activity,[14],85%
O=C1NC(=O)C(c2cn(CCCO)c3ncccc23)=C1c1cnccn1,residual activity,[3],67%
same,residual activity,[6],122%
same,residual activity,[18],96%
same,residual activity,[7],94%
same,residual activity,[8],92%
same,residual activity,[9],98%
same,residual activity,[10],98%
same,residual activity,[11],87%
same,residual activity,[12],70%
same,residual activity,[14],94%
O=S(=O)(NCCNC/C=C/c1ccc(Br)cc1)c1cccc2cnccc12,residual activity,[3],66%
same,residual activity,[4],126%
same,residual activity,[16],100%
same,residual activity,[10],75%
